Assay [1] deals with Tumor susceptibility gene 101 protein (Homo sapiens) (UniProt Q99816). The experiment in a line: qHTS Assay for Iinhibitors of HIV-1 Budding by Blocking the Interaction of PTAP/TSG101: Hit Validation (AID 651600). Also: nearly all actives have a fitted effect of over 70% in size. Also: potency is read from the fitted curve at half-maximal effect. As to activity change, negative = inhibition: % is scaled to controls: 0 for no effect and ±100 for the full control effect. The procedure, abridged: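 FITC-PTAP peptide (50 nM final) binding to Tsg101 binding domain (10 uM final) was measured by polarization after 20 min at r.t. with compounds, in 10 mM HEPES pH 7.5 buffer with 0.15 M NaCl and 0.01% Tween 20.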
Background: In qHTS, concentration-response curves come from the screen itself.

For assay [2], the target named is Rap guanine nucleotide exchange factor 3 (Homo sapiens) (UniProt O95398). The assay is described as follows: Confirmatory qHTS for agonist of cAMP-regulated guanine nucleotide exchange factor 3 (EPAC1) (AID 1645881). Also: nearly all actives have a fitted effect of over 75% in size. Also: potency is read from the fitted curve at half-maximal effect.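 As to activation: EPAC1 catalysed release of BODIPY-GDP from Rap1B seen as fluorescence loss; 100% = effect of cAMP agonist control.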
Assay [3] concerns the target Rap guanine nucleotide exchange factor 4 (Homo sapiens) (UniProt Q8WZA2). The assay is described as follows: Confirmatory qHTS for agonist of cAMP-regulated guanine nucleotide exchange factor 4 (EPAC2) (AID 1645884).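 Also: nucleotide exchange releases bodipy-GDP from Rap1 and this lowers its fluorescence; nearly all actives have a fitted effect of over 65% in size.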 Also: potency is read from the fitted curve at half-maximal effect. As to activation: % is scaled to controls: 0 for no effect and ±100 for the full control effect.
Assay [4] shares this target. The experiment in a line: Confirmatory qHTS for antagonist of cAMP-regulated guanine nucleotide exchange factor 4 (EPAC2) (AID 1645885). Also: nearly all actives have a fitted effect of over 25% in size. Also: potency is read from the fitted curve at half-maximal effect. As to activity change, negative = inhibition: % is scaled to controls: 0 for no effect and ±100 for the full control effect.
Assay [5] addresses Rap guanine nucleotide exchange factor 3 (Homo sapiens) (UniProt O95398). The experiment in a line: Counterscreen qHTS for antagonist of cAMP-regulated guanine nucleotide exchange factor 3 (EPAC1) (AID 1645888).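 Also: fluorescence loss as bound BODIPY-GDP is released from Rap1B; % of control where 0% means no effect.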 The method, boiled down:
(§1)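 Rap1B–BODIPY-GDP (250 nM) with 50 uM GDP; compounds pin-transferred to 9.74 nM–152 uM final (activator) or from 7.32 nM upwards (inhibitor). Fluorescence Ex/Em 480/540 nm read at 5 and 30 min, then after adding cAMP or buffer, at room temperature.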
A general note: The purpose of a counterscreen is to sort out artefacts and off-target activity.

For assay [6] the target is unchanged. The assay is described as follows: Counterscreen qHTS for agonist of cAMP-regulated guanine nucleotide exchange factor 3 (EPAC1) (AID 1645889). Also: nearly all actives have a fitted effect of over 40% in size. Also: potency is read from the fitted curve at half-maximal effect. As to activation: % of control where 0% means no effect. The procedure, abridged:
as §1

Assay [7] in a line: qHTS for Inhibitors of the vitamin D receptor (VDR): Hit Validation using a Texas Red Assay (AID 602201). Also: potency is read from the fitted curve at half-maximal effect. The procedure, abridged:
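Fluorescence polarization with 1.5 uM VDR-LBD, LG19078 and 7 nM Texas Red (final). After 2 hours at ambient temperature, read at Ex 595 nm/Em 615 nm.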

The target of assay [8] is Lethal(3)malignant brain tumor-like protein 1 (Homo sapiens) (UniProt Q9Y468). The assay is described as follows: qHTS Assay for the Inhibitors of L3MBTL1: Hit Validation (AID 540279). Also: potency is read from the fitted curve at half-maximal effect; nearly all actives have a fitted effect of over 70% in size. The following applies: L3MBTL1 methyl-lysine binding inhibition, biochemical qHTS. The procedure, abridged: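 L3MBTL1 (50 nM final) preformed 30 min with biotinylated H3(1-15)K9me1 peptide (75 nM), then compound 30 min at room temperature. Streptavidin donor and nickel chelate acceptor AlphaScreen beads (10 ug/mL each final) added for 30 min before read.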

Assay [9] in a line: qHTS Assay for the Inhibitors of L3MBTL1: Hit Validationin AlphaScreen Counterscreen (AID 602224). Also: 0% is about no effect. The method, boiled down:
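Bead-bridging control using 1 nM b-His6 linking streptavidin donor and nickel chelate acceptor beads (10 ug/mL each, final). Compound exposure 15 min, then beads, 30 min dark incubation at room temperature before AlphaScreen reading.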

For assay [10], the target named is Tyrosyl-DNA phosphodiesterase 1 (Homo sapiens) (UniProt Q9NUW8). The assay is described as follows: Confirmation Assay for Inhibitors of Tyrosyl-DNA Phosphodiesterase (TDP1) (AID 489007). Also: potency is read from the fitted curve at half-maximal effect; nearly all actives have a fitted effect of over 40% in size. The following applies: recombinant human TDP1 enzymatic activity, dose-response. The procedure, abridged:
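Recombinant human Tdp1 (1 nM final), expressed in E. coli, preincubated 15 min with compound. Then 15 nM 5'-biotin/3'-phosphotyrosine-FITC DNA substrate added for 5 min at room temperature. AlphaScreen beads (10 ug/ml) added for 10 min; cleavage gives signal loss.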

Results filed as inconclusive are left out. A number with no mark means an inactive call. Some of the results follow. The source made the active and inactive calls. Calls follow the shape of the dose curve; as a rule, active = well fitted curve in the direction sought with a large enough effect; inconclusive = small, poorly fitted or top-dose-only effect, or another doubt; inactive = no such curve, though single readings can be large; an effect the other way counts as inactive or inconclusive.

Sequence of Rap guanine nucleotide exchange factor 4 (Homo sapiens) (Q8WZA2 whole entry, looked up): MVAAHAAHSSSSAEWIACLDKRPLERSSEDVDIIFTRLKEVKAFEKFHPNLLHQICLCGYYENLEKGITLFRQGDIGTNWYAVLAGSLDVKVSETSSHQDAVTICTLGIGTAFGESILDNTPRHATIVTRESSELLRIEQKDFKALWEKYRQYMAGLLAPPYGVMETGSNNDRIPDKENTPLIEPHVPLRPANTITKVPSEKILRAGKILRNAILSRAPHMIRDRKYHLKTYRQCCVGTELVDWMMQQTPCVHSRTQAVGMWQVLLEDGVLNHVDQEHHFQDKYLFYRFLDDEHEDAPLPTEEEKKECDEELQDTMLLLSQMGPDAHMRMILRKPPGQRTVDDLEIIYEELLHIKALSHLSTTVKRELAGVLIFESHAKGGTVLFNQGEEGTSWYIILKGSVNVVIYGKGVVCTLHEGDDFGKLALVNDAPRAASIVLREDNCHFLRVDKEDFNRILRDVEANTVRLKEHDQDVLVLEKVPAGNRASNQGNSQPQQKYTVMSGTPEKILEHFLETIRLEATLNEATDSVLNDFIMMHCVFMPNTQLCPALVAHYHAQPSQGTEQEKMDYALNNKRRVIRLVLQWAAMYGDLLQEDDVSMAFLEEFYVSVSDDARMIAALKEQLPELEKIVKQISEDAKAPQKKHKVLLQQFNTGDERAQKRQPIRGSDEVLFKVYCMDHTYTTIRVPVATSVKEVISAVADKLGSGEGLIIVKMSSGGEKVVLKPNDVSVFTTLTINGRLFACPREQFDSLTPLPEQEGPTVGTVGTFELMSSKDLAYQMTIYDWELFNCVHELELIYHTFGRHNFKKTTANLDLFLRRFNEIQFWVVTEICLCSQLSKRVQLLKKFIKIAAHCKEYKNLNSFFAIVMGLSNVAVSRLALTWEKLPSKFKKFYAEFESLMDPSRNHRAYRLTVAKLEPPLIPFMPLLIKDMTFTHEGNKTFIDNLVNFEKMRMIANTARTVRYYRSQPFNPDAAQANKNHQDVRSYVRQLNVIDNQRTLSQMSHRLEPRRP
Sequence of Tumor susceptibility gene 101 protein (Homo sapiens) (Q99816 whole entry, looked up, the tested form may be a part): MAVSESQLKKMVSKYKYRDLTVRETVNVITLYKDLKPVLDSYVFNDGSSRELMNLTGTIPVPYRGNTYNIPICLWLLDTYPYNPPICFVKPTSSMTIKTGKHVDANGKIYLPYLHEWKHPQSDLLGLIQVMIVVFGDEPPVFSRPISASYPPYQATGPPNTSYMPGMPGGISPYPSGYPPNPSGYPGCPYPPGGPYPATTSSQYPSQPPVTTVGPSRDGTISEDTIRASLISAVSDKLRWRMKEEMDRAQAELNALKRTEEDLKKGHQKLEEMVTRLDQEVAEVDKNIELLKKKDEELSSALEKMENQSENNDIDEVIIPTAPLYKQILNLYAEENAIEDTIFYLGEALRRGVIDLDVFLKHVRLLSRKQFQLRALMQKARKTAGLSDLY
Sequence of Rap guanine nucleotide exchange factor 3 (Homo sapiens) (O95398 whole entry, looked up): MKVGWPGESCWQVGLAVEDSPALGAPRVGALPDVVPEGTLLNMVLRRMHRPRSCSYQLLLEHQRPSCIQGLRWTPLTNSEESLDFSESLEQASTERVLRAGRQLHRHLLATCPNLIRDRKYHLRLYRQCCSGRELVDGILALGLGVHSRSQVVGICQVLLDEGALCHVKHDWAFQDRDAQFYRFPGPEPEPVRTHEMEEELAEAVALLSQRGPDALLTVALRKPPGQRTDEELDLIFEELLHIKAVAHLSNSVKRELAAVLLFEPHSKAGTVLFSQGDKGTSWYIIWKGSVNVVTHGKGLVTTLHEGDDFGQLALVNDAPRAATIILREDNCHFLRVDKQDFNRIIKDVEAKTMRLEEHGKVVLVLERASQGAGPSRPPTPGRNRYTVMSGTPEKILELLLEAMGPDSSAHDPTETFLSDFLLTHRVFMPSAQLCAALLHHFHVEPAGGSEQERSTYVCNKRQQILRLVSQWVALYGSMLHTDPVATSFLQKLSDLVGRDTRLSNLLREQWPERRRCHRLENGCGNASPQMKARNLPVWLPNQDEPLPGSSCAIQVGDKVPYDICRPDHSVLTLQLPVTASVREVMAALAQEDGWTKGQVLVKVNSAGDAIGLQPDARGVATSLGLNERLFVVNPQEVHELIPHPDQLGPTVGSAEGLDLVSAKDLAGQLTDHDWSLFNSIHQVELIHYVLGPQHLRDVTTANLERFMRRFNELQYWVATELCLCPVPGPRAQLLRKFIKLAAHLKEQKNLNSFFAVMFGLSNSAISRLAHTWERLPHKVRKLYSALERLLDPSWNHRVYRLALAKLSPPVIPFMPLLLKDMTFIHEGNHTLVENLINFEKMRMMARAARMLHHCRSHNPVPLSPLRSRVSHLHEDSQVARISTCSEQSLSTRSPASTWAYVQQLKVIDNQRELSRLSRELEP
Sequence of Tyrosyl-DNA phosphodiesterase 1 (Homo sapiens) (Q9NUW8 whole entry, looked up): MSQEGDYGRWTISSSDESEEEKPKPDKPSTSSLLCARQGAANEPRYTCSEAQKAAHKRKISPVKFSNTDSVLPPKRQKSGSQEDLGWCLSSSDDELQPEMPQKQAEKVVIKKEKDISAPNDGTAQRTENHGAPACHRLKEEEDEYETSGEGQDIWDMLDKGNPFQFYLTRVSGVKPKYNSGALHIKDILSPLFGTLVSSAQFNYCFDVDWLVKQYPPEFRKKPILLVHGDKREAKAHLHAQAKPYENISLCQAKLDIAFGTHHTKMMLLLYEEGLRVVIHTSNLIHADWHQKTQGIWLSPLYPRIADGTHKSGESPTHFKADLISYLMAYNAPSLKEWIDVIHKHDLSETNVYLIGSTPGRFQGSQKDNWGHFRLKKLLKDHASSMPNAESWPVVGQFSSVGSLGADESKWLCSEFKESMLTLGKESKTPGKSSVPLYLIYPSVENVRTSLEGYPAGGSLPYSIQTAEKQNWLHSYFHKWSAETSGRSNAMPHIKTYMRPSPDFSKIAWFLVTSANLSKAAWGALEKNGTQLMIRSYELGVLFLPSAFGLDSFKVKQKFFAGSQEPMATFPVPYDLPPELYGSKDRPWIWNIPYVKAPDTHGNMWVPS
Sequence of Lethal(3)malignant brain tumor-like protein 1 (Homo sapiens) (Q9Y468 whole entry, looked up): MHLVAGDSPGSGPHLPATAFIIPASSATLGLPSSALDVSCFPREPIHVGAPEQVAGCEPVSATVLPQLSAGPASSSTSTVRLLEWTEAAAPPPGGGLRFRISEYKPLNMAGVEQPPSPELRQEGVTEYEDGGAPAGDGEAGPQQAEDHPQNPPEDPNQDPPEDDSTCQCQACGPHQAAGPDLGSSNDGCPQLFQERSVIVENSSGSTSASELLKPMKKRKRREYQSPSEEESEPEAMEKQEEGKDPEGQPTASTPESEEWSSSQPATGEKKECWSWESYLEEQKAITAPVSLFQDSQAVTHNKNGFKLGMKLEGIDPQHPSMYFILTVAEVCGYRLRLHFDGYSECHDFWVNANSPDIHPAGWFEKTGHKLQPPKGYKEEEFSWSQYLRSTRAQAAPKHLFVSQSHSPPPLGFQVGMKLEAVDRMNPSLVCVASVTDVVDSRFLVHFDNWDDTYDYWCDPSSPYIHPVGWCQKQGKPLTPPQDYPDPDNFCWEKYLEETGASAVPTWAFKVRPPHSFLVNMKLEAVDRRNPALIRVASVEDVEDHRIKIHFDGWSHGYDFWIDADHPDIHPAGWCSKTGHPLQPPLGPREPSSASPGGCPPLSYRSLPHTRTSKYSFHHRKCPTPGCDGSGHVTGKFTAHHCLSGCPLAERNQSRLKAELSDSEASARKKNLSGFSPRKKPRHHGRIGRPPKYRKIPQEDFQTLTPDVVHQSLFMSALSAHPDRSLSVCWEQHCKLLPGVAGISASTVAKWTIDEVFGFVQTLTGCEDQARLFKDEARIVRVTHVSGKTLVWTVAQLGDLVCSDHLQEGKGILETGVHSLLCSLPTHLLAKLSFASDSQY

`COc1ccc2nc(N3CCCC3)c(C#N)cc2c1`: the Potency entry in [1], in [2] and in assay [4] was “inactive” throughout. For the same molecule, the activation in assay [3] was 3.12% [at 17.1 µM, percent relative to cAMP agonist control]. The activity change, negative = inhibition in assay [5] is -11.6% [at 30.8 µM].

Consider `Cc1ccc(/C=N/N2CCN(Cc3cccc4ccccc34)CC2)o1`, for which the Potency entry in assay [2], in [3], in assay [4], in assay [5] and in [6] was “inactive” each time.

For `OC(c1ccccc1)(c1nc(-c2cccc(C(F)(F)F)c2)cs1)C(F)(F)F` (stereo not drawn), the Potency result in [2], in assay [3], in assay [4] and in assay [6] was “inactive” throughout.

As for `Cc1ccc2nc(-c3ccccc3)c(Cc3cccc(F)c3)n2c1`, the Potency result in assay [2], in assay [3], in assay [5] and in [6] was “inactive” each time. Besides, in assay [4], the Potency was 0.426 µM (active).

In the case of `COc1ccc(CNC(=O)C(C#N)c2nc3ccccc3nc2N2CCCC2)cc1` (stereo not drawn), the Potency in assay [1] is 9.19 µM (active). In addition, the Potency entry in [2], in [3], in assay [4], in [5] and in [6] was “inactive” each time.

In the case of `COc1ccc(S(=O)(=O)Nc2cc(SCC(=O)O)c(O)c3ccccc23)cc1`, the Potency is 3.55 µM (active) in [7] and 56.2 µM (active) in assay [6]. For the same molecule, the Potency entry in [2], in assay [3], in [4] and in [5] was “inactive” in each case.

In the case of `CN(CC(=O)Nc1ccc(F)cc1)C(=O)COC(=O)C1CCN(c2ccc(C(F)(F)F)cn2)CC1`, the Potency entry in assay [2], in assay [3], in assay [4] and in assay [6] was “inactive” throughout.

In the case of `Cc1ccc(Cn2c(C)nc3c(c2=O)c2nc4ccccc4nc2n3Cc2ccco2)cc1`, the Potency in assay [8] was 23.8 µM (active). In addition, the outcome in assay [9] was inactive. The Potency result in [2], in assay [3], in [4], in assay [5] and in assay [6] was “inactive” throughout.

As to `Cc1ccccc1NC(=O)CN1C(=O)N/C(=C\c2ccccc2OCc2ccc(C(=O)O)cc2)C1=O`, the Potency entry in assay [2], in assay [3], in assay [5] and in [6] was “inactive” each time. Also, in assay [4], the Potency was 53.6 µM (active).

In the case of `NS(=O)(=O)c1ccc(N=Nc2ccc(=O)[nH]c2O)cc1`, in assay [10], the Potency is 6.31 µM (active). Besides, the Potency entry in assay [2] and in assay [4] was “inactive” throughout. In addition, the activation in assay [3] is -0.407% [at 17.1 µM, percent relative to cAMP agonist control]; in [6], -0.888% [at 30.8 µM]. Further, the activity change, negative = inhibition in assay [5] was -5.26% [at 30.8 µM].

Turning to `O=C(OCCN1C(=O)c2cccc3c(N4CCOCC4)ccc(c23)C1=O)c1cccc(Cl)c1`, the Potency result in [1] and in assay [5] was “inactive” each time. For the same molecule, the Potency is 89.1 µM (active) in assay [2], 100 µM (active) in assay [3], 75.7 µM (active) in [4] and 3.16 µM (active) in assay [6].

Take `COc1cccc(S(=O)(=O)Nc2ccc3c(c2)[C@@H]2C[C@@H](CC(=O)NCc4ccc(Cl)cc4)O[C@@H](CO)[C@@H]2O3)c1`: the Potency entry in assay [2], in [3], in assay [4] and in [6] was “inactive” each time.

As for `CCOC(=O)c1nc(C)nc(Sc2n[nH]c(-c3cc(Cl)cc(Cl)c3)n2)c1C`, the Potency entry in assay [2] and in [4] was “inactive” each time. Besides, the activation was 2.66% [at 17.1 µM, percent relative to cAMP agonist control] in assay [3] and 19.4% [at 30.8 µM] in [6].

Turning to `O=Nc1c(O)n(Cc2cccc(C(F)(F)F)c2)c2ccccc12`, the Potency result in [2], in assay [3] and in assay [6] was “inactive” each time. Moreover, the Potency in assay [4] was 47.8 µM (active).

As to `CCCCC[C@H](C)N1C[C@@H](COCc2ccccc2)Oc2cc(N3CC[C@@H](O)C3)ccc2S1(=O)=O`, the Potency result in [2] and in assay [4] was “inactive” in each case. The activation in [3] is 6.13% [at 17.1 µM, percent relative to cAMP agonist control]; in [6], 5.17% [at 30.8 µM].

With `CCCCC[C@H](C)N1C[C@@H](COCc2ccccc2)Oc2cc(N3CC[C@H](O)C3)ccc2S1(=O)=O`, the Potency entry in [2], in assay [3] and in assay [6] was “inactive” throughout. Further, the Potency in [4] is 19 µM (active).

As to `O=C(O)c1cc(NN=Nc2cccc([N+](=O)[O-])c2)cc([N+](=O)[O-])c1`, the Potency result in assay [2] and in [4] was “inactive” throughout. For the same molecule, the activation in [3] is 1.11% [at 17.1 µM, percent relative to cAMP agonist control]; in assay [6], 8.61% [at 30.8 µM].

As for `CNC(=O)c1ccc(Nc2nnc(-c3ccc(O)cc3)c3ccccc23)cc1`, the Potency result in [2], in assay [3], in assay [4] and in assay [6] was “inactive” each time.

Turning to `Cc1ccc(NS(=O)(=O)c2ccc(C(=O)N3CC(C)CC(C)C3)cc2)cc1` (stereo not drawn), the Potency entry in assay [2], in [3], in assay [4] and in [6] was “inactive” in each case.

With `COc1cccc(C(=O)/C=C/c2ccc(OCC#N)c(OC)c2)c1`, the Potency result in assay [2] and in [4] was “inactive” in each case. Moreover, the activation is 0% [at 17.1 µM, percent relative to cAMP agonist control] in assay [3] and 12.6% [at 30.8 µM] in [6].

For `O=C(O)CN1C(=O)/C(=C\c2cccc(OCc3ccc(F)cc3)c2)SC1=S`, the Potency entry in assay [2] and in assay [4] was “inactive” throughout. For the same molecule, the activation in assay [3] was 1.62% [at 17.1 µM, percent relative to cAMP agonist control]; in assay [6], 14.2% [at 30.8 µM].

For the molecule `C[C@H]1CN([C@@H](C)CO)S(=O)(=O)c2ccc(Br)cc2O[C@@H]1CN(C)Cc1ccccc1`, the Potency result in [2], in assay [3] and in assay [6] was “inactive” each time. Besides, the Potency in assay [4] was 23.9 µM (active).
